Compound activity as filed in PubChem.
hNpr1 antagonist: blocks ANP-stimulated signaling of human Npr1 receptor; P16066; HEK293 hNpr1 GloSensor cGMP, ANP-stimulated luminescence; Potency, µM (series often up to 46.3 µM), usual class: inhibitors; 76,000 tested, 1.6% active; AID 1347048; calls by dose curve; further: nearly all actives have a fitted effect of over 60% in size
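HEK293 cells stably expressing human Npr1 and cGMP GloSensor pGS-40F, loaded 2 h with 2% GloSensor reagent, given compound 30 min at room temperature. Luminescence read before and 20 min after 0.1 nM hNppA.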
HEK cytotox: HEK 293 cell cytotoxicity; HEK 293 viability, ATP luminescence (CellTiter-Glo), 48-72 h; Potency, µM (series often up to 115 µM), most hits filed as inhibitors; 94,000 tested, 6.6% active; further: nearly all actives have a fitted effect of over 60% in size
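250 HEK 293 cells/well; compound by pintool; incubated 48 or 72 hr at 37 degree Celsius; CellTiter-Glo added, 10 min RT, luminescence imaged.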
3T3 cytotox: kills NIH 3T3 cells; NIH 3T3 viability, CellTiter-Glo ATP luminescence, 48-72 h; Potency, µM (series often up to 96.7 µM), hits mostly inhibitors; 94,000 tested, 4.3% active; AID 1345082; further: nearly all actives have a fitted effect of over 55% in size
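NIH 3T3 cells at 400 cells/well received 23 nL of compound by pintool and were incubated 48 or 72 h at 37 °C. Viability was read as ATP-coupled CellTiter-Glo luminescence.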
Luciferase inh: blocks purified firefly luciferase enzyme activity; P08659; 76,000 tested, 2.5% active; purified P. pyralis luciferase, luminescence, biochemical; Potency, µM (top dose mostly 115 µM), actives largely listed as inhibitors; further: nearly all actives have a fitted effect of over 65% in size
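Cell-free enzyme assay, 10nM P. pyralis luciferase, luciferin and ATP each at 10uM. Inhibition profiled over a 6-point titration, read as luminescence.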
Hits are given with their value; 0 = inactive; ? = inconclusive; - = no result given; ! = repeats disagree. Sampled rows, rich in hits. Any-hit rate of the full collection: about 11%. Unless noted, the call rests on the fitted dose curve; in most records, active means well fitted curve in the direction sought with a large enough effect; inconclusive means small, poorly fitted or top-dose-only effect, or another doubt; inactive means no such curve, though single readings can be large; an effect the other way counts as inactive or inconclusive.

SMILES | hNpr1 antagonist | HEK cytotox | 3T3 cytotox | Luciferase inh
O=C(c1ccsc1)N1CCCC(CN2CCOCC2)CC1 (stereo not drawn) | - | 0 | 0 | -
CCN1CCN(CCNC(=O)C23CCCC=C2N(Cc2ccccc2)C(=O)CC3)CC1 (stereo not drawn) | - | 0 | 0 | -
Cc1nn(-c2ccccc2)c2c1C(C(C)C)N(C1CCN(C(=O)c3ccc(F)cc3)C1)C2=O (stereo not drawn) | - | 45µM | ? | -
CN(C)CCN(C)[C@@H]1[C@H](O)[C@H](CO)O[C@@H]1CN(Cc1ccc(Cl)cc1)Cc1cccc(Cl)c1 | ? | ? | 28.2µM | 0
Cc1ccc(Nc2ccnc(N3CCN(C(=O)Cc4ccc(F)cc4)CC3)n2)cc1 | - | ? | 31.6µM | -
CCOC(=O)c1cccc(NC(=O)N2CC[C@@H](CC(=O)N[C@@H](CO)CC(C)C)[C@@H](CC)C2)c1 | 0 | 0 | ? | 0
Cn1ncc2c(C(=O)NCCN3CCOCC3)cc(-c3ccccc3C(F)(F)F)nc21 | - | 0 | 0 | -
COc1cccc(C(=O)N2CCC3(C2)C(=O)N(CCc2ccccc2)c2ccccc23)c1 (stereo not drawn) | 0 | 44.7µM | ? | 0
CC(C)CNc1ccc2c(n1)C(C)(C(=O)NC1CCN(C)CC1)CN(Cc1ccccc1)C2 (stereo not drawn) | 0 | ? | 32µM | 0
COc1ccc(C(C)NC(=O)c2ccc(Cn3ccn4nc5c(c4c3=O)CCCC5)cc2)cc1 (stereo not drawn) | 0 | ? | 0 | 0
Cn1cc(-c2cnc(Nc3cnccn3)c3c2CCO3)cn1 | 0 | 0 | ? | ?
COc1ccc(-c2nc3ccc(-c4ccc5c(c4)OCO5)cc3o2)c(OC)c1OC | 0 | ? | ? | 13µM
COCC(=O)N1CCC(N2C(=O)c3c(c(C)nn3-c3ccccc3)C2C)CC1 (stereo not drawn) | - | 0 | 28.2µM! | -
O=c1[nH]c(C2CCN(Cc3ccc(Cl)cc3)CC2)nc2ccc(F)cc12 | 0 | 0 | 0 | 0
Cc1cc(C)cc(-c2ccc(CN3CCCC(c4nc5ccc(F)cc5c(=O)[nH]4)C3)cc2)c1 (stereo not drawn) | 0 | 40µM! | 18µM | 0
CNC(=O)c1cc(-c2ccccc2O)cc2c1OCCN2Cc1cccnc1 | 0 | 0 | ? | 0
COc1ccc(C(=O)N2CCCC2C(=O)N2CCC(c3nc4ccncc4[nH]3)C2)cc1 (stereo not drawn) | - | 0 | 0 | -
Cc1ccc(S(=O)(=O)N[C@H]2CO[C@H]3[C@@H]2OC[C@@H]3Nc2nccc(C(C)(C)C)n2)cc1 | 3.5µM | 25µM | ? | ?
Cc1cc(C)cc(-c2ccc(CN3CCCC3C(=O)N3CCC(Cc4ccccc4)CC3)cc2)c1 (stereo not drawn) | - | 20µM | 11µM | -
Cn1nc(C(=O)Nc2cccc(-c3nnc4n3CCCC4)c2)c2ccccc21 | 0 | ? | ? | ?
Cc1noc2c(NC3CCOCC3)cc(-c3cccc(C(F)(F)F)c3)nc12 | 0 | ? | ? | 0
COc1ccccc1-n1cc(-c2ccnc(N3CCCN(C(C)=O)CC3)n2)cn1 | 0 | ? | ? | 0
Cn1nc(C2CC2)cc1NC(=O)c1ccccc1F | - | 0 | 0 | -
O=[N+]([O-])c1cccc(-c2noc([C@@H]3Cc4nc[nH]c4CN3)n2)c1 | 0 | ? | 0 | 44.7µM!
O=C(NCc1ccccc1)c1ccccc1OC1CN(Cc2cccc(F)c2)C1 | 0 | 28.2µM | ? | 0
SMILES | hNpr1 antagonist | HEK cytotox | 3T3 cytotox | Luciferase inh
CN(C)C(=O)CN1C(=O)CO[C@H](c2ccc(NC(=O)c3ccc(C(F)(F)F)cc3)cc2)[C@H]1CO | 0 | 0 | 0 | ?
O=C(NCCc1ccc(Cl)cc1)c1ccc2nnc(Cc3ccco3)n2c1 | - | 0 | ? | -
O=C(NCCc1ccccc1)N1CCCC(c2noc(COc3ccccc3)n2)C1 (stereo not drawn) | 0 | ? | ? | ?
Cn1ncc2c(C(=O)NCc3cccc(Cl)c3)cc(C(C)(C)C)nc21 | - | 50µM | ? | -
CC(C)c1ccc(NC(=O)N[C@H]2CO[C@H]3[C@@H]2OC[C@H]3OC(=O)Nc2cccc(C(F)(F)F)c2)cc1 | ? | 28.2µM | 25.1µM | 0
CC(C)NC(=O)C1CCN(C(=O)c2ccc(-c3cncnc3)cc2)CC1 | - | 0 | ? | -
CSc1ccc(NC(=O)Nc2cccc(-c3ccc(N4CCOCC4)nn3)c2)cc1 | 11µM | ? | ? | 0.56µM
C1=C(CCNc2ncncc2-c2nc(-c3ccccc3)no2)CCCC1 | 0 | 0 | 0 | 0
c1cc(N2CCOCC2)ncc1-c1noc([C@@H]2CCCN2)n1 | 0 | 0 | 0 | 56.2µM
COc1ccc(-c2ccc3ncc(Nc4cccnc4OC)n3n2)cc1OC | 0 | 14µM | 0 | 0
COc1cc(Cl)c(C)cc1NC(=O)Cn1c(C)cc2nc3n(c(=O)c21)CCCCC3 | 0 | ? | 0 | 0
O=C(NCCc1ccccn1)c1nc(-c2ccccc2)cc2[nH]ccc12 | 0 | 79.4µM | ? | ?
O=C(c1ccco1)N1CC(Oc2cccc(-c3nc(-c4ccccc4)no3)c2)C1 | 0 | ? | ? | ?
O=C(NC1CCc2ccccc21)C1CCN(C(=O)c2ncn3c2COC(c2ccccc2)C3)CC1 (stereo not drawn) | 0 | 0 | 0 | 40µM
O=C(NC1CCCC1)[C@H]1C[C@@H](O)[C@H](O)[C@@H]2N=C(Nc3ccc4c(c3)OCO4)S[C@@H]21 | 0 | 0 | 0 | 0
COCC(=O)NC[C@H]1CCN(Cc2cccc(OC)c2)C[C@H]1N(C)C | 0 | 0 | 0 | 0
CC(=O)Nc1ccc(S(=O)(=O)N[C@H]2CO[C@H]3[C@@H]2OC[C@@H]3n2nnnc2Oc2cccc(N(C)C)c2)cc1 | 0 | 0 | 0 | 0
COc1cc(C)c(-c2nc(CN3CCCC(CN)C3)c(C)o2)cc1C (stereo not drawn) | 0 | 31.6µM | 25.1µM | 0
Cc1cc(=O)n(CC(=O)Nc2ccc(C)c(Cl)c2)c(N2CCC(C)CC2)n1 | ? | 31.6µM | ? | 0
O=c1cc(-c2ccncc2)oc2c(-c3cccc4[nH]ccc34)nccc12 | 0 | 25µM | ? | 0
Cc1nc(C(=O)N2CCOc3c(O)cc(-c4cccc(Cl)c4)cc3C2)cs1 | ? | 18µM | ? | 0
COc1ccc(OCC(=O)N2CCC(Cc3nc(-c4cnccn4)no3)CC2)cc1 | 0 | 0 | ? | 0
C[S+](=O)([O-])N1CCN(Cc2ccccc2-c2cccnc2)CC1 | - | ? | 0 | -
O=C(O)CCn1ncc2cc(OC3CCN(C(=O)Oc4ccccc4Cl)CC3)ccc21 | - | 0 | 8.91µM | 0
COc1ccc(NC(=O)C2(C)CN(C)Cc3ccc(NCc4ccccc4)nc32)cc1 (stereo not drawn) | 0 | ? | 44.7µM | 0
SMILES | hNpr1 antagonist | HEK cytotox | 3T3 cytotox | Luciferase inh
CCc1ccc(S(=O)(=O)N2CCC(n3cnnc3C)CC2)cc1 | 0 | 0 | 0 | 0
O=C1CCN(Cc2ccncc2)CCCC(C(=O)Nc2ccccc2CCc2ccncc2)CCN1 (stereo not drawn) | 0 | 0 | 0 | 0
CC(=O)N[C@H]1CO[C@H]2[C@@H]1OC[C@@H]2Nc1nccc(-c2cccc(F)c2)n1 | ? | ? | 0 | 0
COc1ccccc1-c1cccc(CN2CCCC(C(=O)NCCCc3ccccc3)C2)c1 (stereo not drawn) | - | ? | 35µM | -
Cc1nc(CN2C[C@H](C(=O)NCCOc3ccccc3)C[C@@H]2c2ccc(F)cc2)cs1 | 0 | 89.1µM | 56.2µM | 0
O=C(CCC1CCCN(Cc2cccn2-c2nccs2)C1)Nc1ccccc1F (stereo not drawn) | 0 | 0 | 0 | 0
COc1ccc(-c2ccc3nc(-c4ccc(F)c(C)c4)oc3c2)c(OC)c1OC | 0 | 89.1µM | 0 | ?
COc1cc(CNC(=O)[C@@H]2C[C@H](c3ccc(F)cc3)N(Cc3csc(C)n3)C2)cc(OC)c1 | 0 | ? | ? | 0
